# In ChEMBL document CHEMBL4513143, “CO-ADD screening of University of Natural Resources and Life (Austria) compounds”:
# Entries with a potency or affinity are not part of this list.
# Columns and labels:
# Staphylococcus aureus = conditions: Concentration 32 ug.mL-1; ASSAY_TEST Inhibition of Bacterial Growth; detection method Absorption (OD600); MEDIA CAMHB; plate type 384well; NBS; CORNING #3640; time 18 hr
# Escherichia coli = conditions: Concentration 32 ug.mL-1; ASSAY_TEST Inhibition of Bacterial Growth; detection method Absorption (OD600); MEDIA CAMHB; plate type 384well; NBS; CORNING #3640; time 18 hr
Structure (SMILES),Inhibition (Staphylococcus aureus),Inhibition (Escherichia coli)
CCN(CC)CC.O=P(O)(O)OC1C[C@@H](O)[C@H](O)[C@@H]([C@H](O)CO)O1 (stereo not given in full),23.92%,21.41%
CCN(CC)CC.C[C@H](CC1O[C@H]([C@@H](O)CO)[C@@H](O)[C@H](O)[C@@H]1O)OP(=O)(O)O (stereo not given in full),23.43%,26.24%
CCN(CC)CC.C[C@@H](CC1O[C@H]([C@H](O)CO)[C@@H](O)[C@H](O)[C@@H]1O)OP(=O)(O)OC[C@H]1O[C@@H](n2cnc3c(N)ncnc32)[C@H](O)[C@@H]1O (stereo not given in full),27.38%,10.57%
CCN(CC)CC.C[C@H](CC1O[C@H]([C@H](O)CO)[C@@H](O)[C@H](O)[C@@H]1O)OP(=O)(O)OC[C@H]1O[C@@H](n2cnc3c(N)ncnc32)[C@H](O)[C@@H]1O (stereo not given in full),30.75%,16.06%
OC[C@@H](O)[C@H]1OC(O)C[C@@H](O)[C@@H]1O (stereo not given in full),21.66%,15.99%
CCN(CC)CC.C[C@@H](CC1O[C@H]([C@@H](O)CO)[C@@H](O)[C@H](O)[C@@H]1O)OP(=O)(O)OC[C@H]1O[C@@H](n2cnc3c(N)ncnc32)[C@H](O)[C@@H]1O (stereo not given in full),27.76%,16.43%
N.O=C(O)C1(O)C[C@@H](O)[C@H](O)[C@@H]([C@@H](O)CO)O1 (stereo not given in full),25.6%,22.94%
CCN(CC)CC.C[C@@H](CC1O[C@H]([C@@H](O)CO)[C@@H](O)[C@H](O)[C@@H]1O)OP(=O)(O)O (stereo not given in full),24.59%,26.95%
CCN(CC)CC.C[C@H](CC1O[C@H]([C@@H](O)CO)[C@@H](O)[C@H](O)[C@@H]1O)OP(=O)(O)OC[C@H]1O[C@@H](n2cnc3c(N)ncnc32)[C@H](O)[C@@H]1O (stereo not given in full),25.31%,11.12%
CC(=O)CC1O[C@H]([C@@H](O)CO)[C@@H](O)[C@H](O)[C@@H]1O (stereo not given in full),21.72%,24.3%
